About 2,000 (36%) of roughly 5,500 compounds were called active. Not shown: some 18% with an inconclusive outcome. Rule as the data show it: active = normalized growth mostly below about 0.91 (no sharp cut-off); inconclusive = no clear call, values can overlap the other calls; inactive = mostly above about 0.92. The list shows a part of the results.
Assay: chemical genetic growth profiling, strain panel (AID 1159580);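 also: tested at 20 µM; growth read once vehicle control cultures reached saturation at 30 °C; 1 = growth at the plate median or of vehicle wells; lower values mean less growth of the strain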
Details: growth OD

Measured: normalized growth

CC(=O)O[C@H]1C[C@@H](OC(C)=O)C(C)(C)C2CC(=O)[C@]3(C)C(CC[C@@]4(C)[C@H](c5ccoc5)OC(=O)[C@H]5O[C@]543)[C@]21C (some centres not stated)
inactive: S. cerevisiae deletion strains, locus YJR075W, strain HOC1, stronger effect = lower value 1.01 | S. cerevisiae deletion strains, locus YKL009W, strain mrt4, stronger effect = lower value 0.974 | S. cerevisiae deletion strains, locus YKL068W, stronger effect = lower value 1.01 | S. cerevisiae deletion strains, locus YKL085W, strain MDH1 (second series), stronger effect = lower value 1.01 | S. cerevisiae deletion strains, locus YKL085W, strain MDH1, stronger effect = lower value 1.01 | S. cerevisiae deletion strains, locus YKL160W, strain elf1, stronger effect = lower value 0.998 | S. cerevisiae deletion strains, locus YKL190W, strain CNB1, stronger effect = lower value 0.998 | S. cerevisiae deletion strains, locus YKR001C, strain vps1, stronger effect = lower value 1.03 | S. cerevisiae deletion strains, locus YKR026C, strain gcn3, stronger effect = lower value 0.993 | S. cerevisiae deletion strains, locus YKR091W, strain srl3, stronger effect = lower value 0.991 | S. cerevisiae deletion strains, locus YLL001W, strain dnm1, stronger effect = lower value 0.99 | S. cerevisiae deletion strains, locus YLL026W, stronger effect = lower value 0.996 | S. cerevisiae deletion strains, locus YLL041C, strain sdh2, stronger effect = lower value 0.982 | S. cerevisiae deletion strains, locus YLR027C, strain aat2, stronger effect = lower value 0.988 | S. cerevisiae deletion strains, locus YLR039C, strain RIC1, stronger effect = lower value 1 | S. cerevisiae deletion strains, locus YLR058C, strain SHM2, stronger effect = lower value 1.01 | S. cerevisiae deletion strains, locus YLR102C, strain apc9, stronger effect = lower value 1 | S. cerevisiae deletion strains, locus YLR113W, strain HOG1, stronger effect = lower value 1.01 | S. cerevisiae deletion strains, locus YLR221C, strain rsa3, stronger effect = lower value 1 | S. cerevisiae deletion strains, locus YLR258W, strain gsy2, stronger effect = lower value 1 | S. cerevisiae deletion strains, locus YLR262C, strain YPT6 (second series), stronger effect = lower value 0.982 | S. cerevisiae deletion strains, locus YLR262C, strain YPT6, stronger effect = lower value 1.07 | S. cerevisiae deletion strains, locus YLR268W, strain sec22, stronger effect = lower value 0.998 | S. cerevisiae deletion strains, locus YLR320W, strain mms22, stronger effect = lower value 1.01 | S. cerevisiae deletion strains, locus YLR342W, strain FKS1 (second series), stronger effect = lower value 1.01 | S. cerevisiae deletion strains, locus YLR342W, strain FKS1, stronger effect = lower value 0.994 | S. cerevisiae deletion strains, locus YLR357W, strain rsc2, stronger effect = lower value 0.989 | S. cerevisiae deletion strains, locus YLR370C, strain arc18, stronger effect = lower value 0.998 | S. cerevisiae deletion strains, locus YLR371W, strain rom2, stronger effect = lower value 0.985 | S. cerevisiae deletion strains, locus YLR384C, strain iki3, stronger effect = lower value 0.984 | S. cerevisiae deletion strains, locus YLR418C, strain cdc73, stronger effect = lower value 1.03 | S. cerevisiae deletion strains, locus YML016C, strain PPZ1, stronger effect = lower value 0.996 | S. cerevisiae deletion strains, locus YML032C, strain rad52, stronger effect = lower value 1.01 | S. cerevisiae deletion strains, locus YML120C, strain ndi1, stronger effect = lower value 0.99 | S. cerevisiae deletion strains, locus YML124C, strain tub3, stronger effect = lower value 1 | S. cerevisiae deletion strains, locus YMR058W, strain fet3, stronger effect = lower value 0.978 | S. cerevisiae deletion strains, locus YMR078C, strain ctf18, stronger effect = lower value 0.996 | S. cerevisiae deletion strains, locus YMR125W, strain sto1, stronger effect = lower value 0.98 | S. cerevisiae deletion strains, locus YMR129W, stronger effect = lower value 0.994 | S. cerevisiae deletion strains, locus YMR205C, strain PFK2, stronger effect = lower value 0.992 | S. cerevisiae deletion strains, locus YMR223W, strain ubp8, stronger effect = lower value 1.01 | S. cerevisiae deletion strains, locus YMR231W, strain pep5, stronger effect = lower value 0.978 | S. cerevisiae deletion strains, locus YMR263W, strain SAP30, stronger effect = lower value 1.02 | S. cerevisiae deletion strains, locus YMR307W, strain GAS1, stronger effect = lower value 1.03 | S. cerevisiae deletion strains, locus YNL067W, strain RPL9B, stronger effect = lower value 1.03 | S. cerevisiae deletion strains, locus YNL071W, strain lat1, stronger effect = lower value 0.992 | S. cerevisiae deletion strains, locus YNL128W, strain TEP1, stronger effect = lower value 0.988 | S. cerevisiae deletion strains, locus YNL153C, strain GIM3, stronger effect = lower value 1.02 | S. cerevisiae deletion strains, locus YNL183C, strain NPR1, stronger effect = lower value 0.941 | S. cerevisiae deletion strains, locus YNL209W, strain ssb2, stronger effect = lower value 0.987 | S. cerevisiae deletion strains, locus YNL233W, strain BNI4, stronger effect = lower value 1.02 | S. cerevisiae deletion strains, locus YNL248C, strain rpa49, stronger effect = lower value 0.981 | S. cerevisiae deletion strains, locus YNL250W, strain rad50, stronger effect = lower value 1.03 | S. cerevisiae deletion strains, locus YNL271C, strain bni1, stronger effect = lower value 1 | S. cerevisiae deletion strains, locus YNL298W, strain CLA4, stronger effect = lower value 1.02 | S. cerevisiae deletion strains, locus YNL307C, strain MCK1, stronger effect = lower value 1.02 | S. cerevisiae deletion strains, locus YNL322C, strain KRE1 (second series), stronger effect = lower value 0.994 | S. cerevisiae deletion strains, locus YNR049C, strain mso1, stronger effect = lower value 0.987 | S. cerevisiae deletion strains, locus YNR052C, strain pop2, stronger effect = lower value 1.02 | S. cerevisiae deletion strains, locus YOL012C, strain htz1 1 | S. cerevisiae deletion strains, locus YOL147C, strain pex11, stronger effect = lower value 1.01 | S. cerevisiae deletion strains, locus YOR001W, strain rrp6, stronger effect = lower value 0.986 | S. cerevisiae deletion strains, locus YOR061W, strain CKA2, stronger effect = lower value 0.991 | S. cerevisiae deletion strains, locus YOR069W, strain VPS5, stronger effect = lower value 1 | S. cerevisiae deletion strains, locus YOR070C, strain gyp1, stronger effect = lower value 1.01 | S. cerevisiae deletion strains, locus YOR080W, strain dia2, stronger effect = lower value 1 | S. cerevisiae deletion strains, locus YOR083W, strain WHI5, stronger effect = lower value 0.995 | S. cerevisiae deletion strains, locus YOR106W, strain vam3, stronger effect = lower value 1 | S. cerevisiae deletion strains, locus YOR136W, strain idh2, stronger effect = lower value 1.01 | S. cerevisiae deletion strains, locus YOR144C, strain elg1, stronger effect = lower value 1.01 | S. cerevisiae deletion strains, locus YOR184W, strain ser1, stronger effect = lower value 0.996 | S. cerevisiae deletion strains, locus YOR231W, strain MKK1, stronger effect = lower value 0.981 | S. cerevisiae deletion strains, locus YOR265W, strain rbl2, stronger effect = lower value 0.99 | S. cerevisiae deletion strains, locus YOR270C, strain vph1, stronger effect = lower value 0.943 | S. cerevisiae deletion strains, locus YOR290C, strain snf2, stronger effect = lower value 1 | S. cerevisiae deletion strains, locus YOR316C, strain cot1, stronger effect = lower value 1.02 | S. cerevisiae deletion strains, locus YPL051W, strain arl3, stronger effect = lower value 1.03 | S. cerevisiae deletion strains, locus YPL078C, strain atp4, stronger effect = lower value 0.989 | S. cerevisiae deletion strains, locus YPL106C, strain sse1, stronger effect = lower value 1 | S. cerevisiae deletion strains, locus YPL240C, strain hsp82, stronger effect = lower value 0.995 | S. cerevisiae deletion strains, locus YPL256C, strain CLN2, stronger effect = lower value 0.968 | S. cerevisiae deletion strains, locus YPR119W, strain clb2, stronger effect = lower value 1.01 | S. cerevisiae deletion strains, locus YPR141C, strain kar3, stronger effect = lower value 1 | S. cerevisiae deletion strains, locus YPR163C, strain tif3, stronger effect = lower value 1.01 | S. cerevisiae deletion strains, locus YPR167C, strain met16, stronger effect = lower value 1 | S. cerevisiae deletion strains, strain wtn01, stronger effect = lower value 0.984 | S. cerevisiae strains, strain wild type, stronger effect = lower value 0.991

From PubChem BioAssay AID1159580 (chemical genetic matrix, 2015)
